This note sets out measurements from ChEMBL document CHEMBL1961873, “Compounds: GSK PKIS; Assays: Nanosyn kinase panel” (2012).

Broadly, the inhibition is the change of the read-out against control, counted positive when it falls.

For assay [1], the target named is Calcium/calmodulin-dependent protein kinase type II subunit alpha (Homo sapiens) (UniProt Q9UQM7). The conditions noted are these: at 1 µM.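 Further: reported value is a mean percent inhibition of CAMK2A.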
The target of assay [2] is Calcium/calmodulin-dependent protein kinase type II subunit delta (Homo sapiens) (UniProt Q13557). The conditions noted are these: at 0.1 µM.
The target is the same in assay [3]. The conditions noted are these: at 1 µM.
For assay [4], the target named is T1, Calcium/calmodulin-dependent protein kinase type IV (Homo sapiens) (UniProt Q16566).
T1 sequence (whole entry): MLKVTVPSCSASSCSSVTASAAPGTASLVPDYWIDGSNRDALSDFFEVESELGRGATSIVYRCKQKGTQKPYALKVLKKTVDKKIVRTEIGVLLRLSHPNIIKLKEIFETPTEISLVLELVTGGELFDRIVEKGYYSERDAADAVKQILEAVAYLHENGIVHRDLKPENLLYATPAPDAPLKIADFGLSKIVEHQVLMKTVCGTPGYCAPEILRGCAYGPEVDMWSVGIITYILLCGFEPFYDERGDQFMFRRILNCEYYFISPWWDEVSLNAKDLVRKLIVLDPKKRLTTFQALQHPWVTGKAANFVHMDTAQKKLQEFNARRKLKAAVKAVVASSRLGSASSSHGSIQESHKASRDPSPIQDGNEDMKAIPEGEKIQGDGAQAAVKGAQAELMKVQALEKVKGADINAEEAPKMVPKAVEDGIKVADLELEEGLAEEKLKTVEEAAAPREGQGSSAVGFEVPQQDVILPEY
The following applies: at 0.1 µM.

The target of assay [5] is T1, Calcium/calmodulin-dependent protein kinase type IV (Homo sapiens). The following applies: at 1 µM.
Assay [6] has as its target T2, Serine/threonine-protein kinase Chk1 (Homo sapiens) (UniProt O14757).
T2 sequence (whole entry): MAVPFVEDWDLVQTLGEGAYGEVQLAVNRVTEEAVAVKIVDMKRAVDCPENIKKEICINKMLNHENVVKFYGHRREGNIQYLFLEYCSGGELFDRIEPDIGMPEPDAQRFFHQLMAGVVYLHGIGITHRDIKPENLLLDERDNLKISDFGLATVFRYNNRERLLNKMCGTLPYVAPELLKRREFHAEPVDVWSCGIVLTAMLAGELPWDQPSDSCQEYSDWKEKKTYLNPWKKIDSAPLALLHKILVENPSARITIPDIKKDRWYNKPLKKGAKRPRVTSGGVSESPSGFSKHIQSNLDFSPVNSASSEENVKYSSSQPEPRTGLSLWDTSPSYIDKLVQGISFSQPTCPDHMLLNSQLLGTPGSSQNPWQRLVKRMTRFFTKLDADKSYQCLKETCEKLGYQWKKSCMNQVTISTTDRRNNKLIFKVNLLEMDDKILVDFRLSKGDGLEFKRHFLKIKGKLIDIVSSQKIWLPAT
The conditions noted are these: at 0.1 µM.

Assay [7] has as its target T2, Serine/threonine-protein kinase Chk1 (Homo sapiens). The following applies: at 1 µM.
The target in assay [8] is Serine/threonine-protein kinase Chk2 (Homo sapiens) (UniProt O96017). The conditions noted are these: at 0.1 µM.
Assay [9] shares this target. The conditions noted are these: at 1 µM.
For assay [10], the target named is Death-associated protein kinase 1 (Homo sapiens) (UniProt P53355). The following applies: at 0.1 µM.
Assay [11] has the same target. The conditions noted are these: at 1 µM.
Assay [12] concerns the target T3, Serine/threonine-protein kinase DCLK2 (Homo sapiens) (UniProt Q8N568).
T3 sequence (whole entry): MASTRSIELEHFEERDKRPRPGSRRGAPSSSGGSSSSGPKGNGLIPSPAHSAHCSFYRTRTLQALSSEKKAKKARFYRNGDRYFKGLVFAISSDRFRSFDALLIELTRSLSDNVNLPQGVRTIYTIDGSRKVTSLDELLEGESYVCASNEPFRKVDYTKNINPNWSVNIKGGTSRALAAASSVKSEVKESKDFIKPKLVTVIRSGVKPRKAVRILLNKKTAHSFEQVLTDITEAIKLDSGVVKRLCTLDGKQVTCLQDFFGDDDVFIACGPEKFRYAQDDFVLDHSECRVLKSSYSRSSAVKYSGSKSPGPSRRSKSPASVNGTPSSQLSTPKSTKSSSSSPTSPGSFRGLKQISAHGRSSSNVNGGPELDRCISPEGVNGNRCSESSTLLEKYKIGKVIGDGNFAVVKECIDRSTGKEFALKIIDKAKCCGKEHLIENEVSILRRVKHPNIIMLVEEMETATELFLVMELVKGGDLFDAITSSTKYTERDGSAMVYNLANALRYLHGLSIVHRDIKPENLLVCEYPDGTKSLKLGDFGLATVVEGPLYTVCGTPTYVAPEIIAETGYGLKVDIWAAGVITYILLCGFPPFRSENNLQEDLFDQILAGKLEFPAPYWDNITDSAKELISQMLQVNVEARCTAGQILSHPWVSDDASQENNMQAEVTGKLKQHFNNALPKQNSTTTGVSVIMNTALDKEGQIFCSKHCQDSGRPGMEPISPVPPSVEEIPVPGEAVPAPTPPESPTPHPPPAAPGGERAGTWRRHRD
The following applies: at 0.1 µM.

Assay [13] concerns the target T3, Serine/threonine-protein kinase DCLK2 (Homo sapiens). The conditions noted are these: at 1 µM.
Assay [14] addresses MAP kinase-activated protein kinase 2 (Homo sapiens) (UniProt P49137). The following applies: at 0.1 µM.
Assay [15] shares this target. The following applies: at 1 µM.
Assay [16] has as its target MAP kinase-activated protein kinase 3 (Homo sapiens) (UniProt Q16644). The conditions noted are these: at 0.1 µM.
The target is the same in assay [17]. The following applies: at 1 µM.
Assay [18] deals with Serine/threonine-protein kinase MARK1 (Homo sapiens) (UniProt Q9P0L2). The conditions noted are these: at 0.1 µM.
For assay [19] the target is unchanged. The following applies: at 1 µM.
Assay [20] deals with MAP/microtubule affinity-regulating kinase 3 (Homo sapiens) (UniProt P27448). The conditions noted are these: at 0.1 µM.
MAP/microtubule affinity-regulating kinase 3 (Homo sapiens), sequence (P27448 whole entry, looked up): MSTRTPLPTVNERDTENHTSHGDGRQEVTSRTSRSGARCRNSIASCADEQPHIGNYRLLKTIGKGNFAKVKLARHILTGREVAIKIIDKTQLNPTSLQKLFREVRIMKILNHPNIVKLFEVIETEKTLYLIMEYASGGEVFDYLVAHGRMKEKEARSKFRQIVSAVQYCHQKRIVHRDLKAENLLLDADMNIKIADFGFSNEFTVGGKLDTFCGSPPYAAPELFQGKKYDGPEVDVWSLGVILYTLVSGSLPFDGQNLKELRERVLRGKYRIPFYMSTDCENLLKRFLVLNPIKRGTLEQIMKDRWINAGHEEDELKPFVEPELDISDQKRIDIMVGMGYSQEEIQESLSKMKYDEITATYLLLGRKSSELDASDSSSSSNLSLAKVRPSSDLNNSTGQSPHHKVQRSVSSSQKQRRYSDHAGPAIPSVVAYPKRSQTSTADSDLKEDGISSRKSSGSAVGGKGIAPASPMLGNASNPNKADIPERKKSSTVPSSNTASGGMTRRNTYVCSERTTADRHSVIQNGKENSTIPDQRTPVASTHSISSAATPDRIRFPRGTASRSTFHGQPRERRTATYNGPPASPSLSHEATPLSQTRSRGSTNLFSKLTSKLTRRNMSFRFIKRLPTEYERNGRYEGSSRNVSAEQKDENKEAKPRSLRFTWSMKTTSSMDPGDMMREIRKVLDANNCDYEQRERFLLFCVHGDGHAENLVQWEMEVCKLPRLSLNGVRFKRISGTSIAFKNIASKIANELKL

Calcium/calmodulin-dependent protein kinase type II subunit alpha (Homo sapiens), sequence (Q9UQM7 whole entry): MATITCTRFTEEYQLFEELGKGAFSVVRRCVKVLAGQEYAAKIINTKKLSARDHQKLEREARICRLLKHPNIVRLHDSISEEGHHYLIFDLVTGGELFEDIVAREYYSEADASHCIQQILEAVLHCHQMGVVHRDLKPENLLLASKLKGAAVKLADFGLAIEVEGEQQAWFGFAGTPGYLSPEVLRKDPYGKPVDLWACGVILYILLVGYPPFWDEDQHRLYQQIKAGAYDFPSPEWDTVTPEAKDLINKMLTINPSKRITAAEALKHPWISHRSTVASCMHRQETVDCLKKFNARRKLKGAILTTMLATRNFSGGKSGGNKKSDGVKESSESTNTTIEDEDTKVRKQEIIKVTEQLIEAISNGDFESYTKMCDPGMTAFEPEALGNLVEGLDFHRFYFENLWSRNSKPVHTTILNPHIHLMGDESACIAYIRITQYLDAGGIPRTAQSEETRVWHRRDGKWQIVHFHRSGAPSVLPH
Death-associated protein kinase 1 (Homo sapiens), sequence (P53355 whole entry, looked up): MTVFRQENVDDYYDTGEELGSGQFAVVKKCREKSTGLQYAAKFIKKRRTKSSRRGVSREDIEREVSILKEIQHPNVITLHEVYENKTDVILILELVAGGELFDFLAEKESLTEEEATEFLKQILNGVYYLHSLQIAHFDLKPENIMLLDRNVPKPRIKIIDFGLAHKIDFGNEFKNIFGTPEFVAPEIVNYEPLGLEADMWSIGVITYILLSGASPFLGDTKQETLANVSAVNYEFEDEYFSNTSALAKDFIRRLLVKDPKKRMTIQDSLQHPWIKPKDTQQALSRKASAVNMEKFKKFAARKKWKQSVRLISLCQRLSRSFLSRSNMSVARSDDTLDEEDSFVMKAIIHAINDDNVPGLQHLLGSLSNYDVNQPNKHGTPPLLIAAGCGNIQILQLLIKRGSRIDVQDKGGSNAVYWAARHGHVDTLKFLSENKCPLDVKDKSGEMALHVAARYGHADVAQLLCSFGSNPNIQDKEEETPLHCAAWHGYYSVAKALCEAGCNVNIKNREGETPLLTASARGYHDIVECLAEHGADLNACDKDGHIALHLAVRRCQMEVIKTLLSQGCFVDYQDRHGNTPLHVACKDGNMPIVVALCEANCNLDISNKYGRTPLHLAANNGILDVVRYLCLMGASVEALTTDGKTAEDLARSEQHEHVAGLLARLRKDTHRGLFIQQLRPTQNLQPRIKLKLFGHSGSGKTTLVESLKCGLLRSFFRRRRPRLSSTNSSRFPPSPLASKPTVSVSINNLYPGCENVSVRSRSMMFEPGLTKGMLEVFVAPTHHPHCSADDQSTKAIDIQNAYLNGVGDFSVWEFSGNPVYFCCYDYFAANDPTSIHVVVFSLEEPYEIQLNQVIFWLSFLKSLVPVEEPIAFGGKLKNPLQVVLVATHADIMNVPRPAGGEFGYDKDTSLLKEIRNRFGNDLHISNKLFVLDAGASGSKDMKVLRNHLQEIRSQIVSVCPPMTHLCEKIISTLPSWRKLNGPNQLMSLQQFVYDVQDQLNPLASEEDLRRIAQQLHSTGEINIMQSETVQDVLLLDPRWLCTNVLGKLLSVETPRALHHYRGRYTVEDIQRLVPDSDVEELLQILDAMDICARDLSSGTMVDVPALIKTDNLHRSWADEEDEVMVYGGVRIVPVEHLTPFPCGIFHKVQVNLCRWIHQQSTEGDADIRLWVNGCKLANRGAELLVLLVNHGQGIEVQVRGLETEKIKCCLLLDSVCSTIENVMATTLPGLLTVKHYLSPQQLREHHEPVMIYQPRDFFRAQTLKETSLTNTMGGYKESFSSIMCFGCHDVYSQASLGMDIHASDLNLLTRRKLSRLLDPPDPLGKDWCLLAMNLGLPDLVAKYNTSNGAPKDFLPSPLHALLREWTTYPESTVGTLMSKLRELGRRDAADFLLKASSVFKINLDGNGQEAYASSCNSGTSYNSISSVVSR
Serine/threonine-protein kinase Chk2 (Homo sapiens), sequence (O96017 whole entry): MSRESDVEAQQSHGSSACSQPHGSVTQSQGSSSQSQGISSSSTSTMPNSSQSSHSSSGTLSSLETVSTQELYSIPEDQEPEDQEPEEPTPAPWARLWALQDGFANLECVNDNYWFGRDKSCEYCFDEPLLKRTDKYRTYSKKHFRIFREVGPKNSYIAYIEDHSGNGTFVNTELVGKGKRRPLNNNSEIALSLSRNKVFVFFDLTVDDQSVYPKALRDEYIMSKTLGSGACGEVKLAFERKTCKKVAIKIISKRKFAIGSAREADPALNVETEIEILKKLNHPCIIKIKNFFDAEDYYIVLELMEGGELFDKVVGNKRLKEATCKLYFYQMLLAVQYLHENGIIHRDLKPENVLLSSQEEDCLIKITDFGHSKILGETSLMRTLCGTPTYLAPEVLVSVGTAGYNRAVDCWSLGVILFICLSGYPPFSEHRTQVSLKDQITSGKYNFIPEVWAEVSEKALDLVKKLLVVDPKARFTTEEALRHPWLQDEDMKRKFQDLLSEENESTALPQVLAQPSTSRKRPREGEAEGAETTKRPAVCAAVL
Calcium/calmodulin-dependent protein kinase type II subunit delta (Homo sapiens), sequence (Q13557 whole entry): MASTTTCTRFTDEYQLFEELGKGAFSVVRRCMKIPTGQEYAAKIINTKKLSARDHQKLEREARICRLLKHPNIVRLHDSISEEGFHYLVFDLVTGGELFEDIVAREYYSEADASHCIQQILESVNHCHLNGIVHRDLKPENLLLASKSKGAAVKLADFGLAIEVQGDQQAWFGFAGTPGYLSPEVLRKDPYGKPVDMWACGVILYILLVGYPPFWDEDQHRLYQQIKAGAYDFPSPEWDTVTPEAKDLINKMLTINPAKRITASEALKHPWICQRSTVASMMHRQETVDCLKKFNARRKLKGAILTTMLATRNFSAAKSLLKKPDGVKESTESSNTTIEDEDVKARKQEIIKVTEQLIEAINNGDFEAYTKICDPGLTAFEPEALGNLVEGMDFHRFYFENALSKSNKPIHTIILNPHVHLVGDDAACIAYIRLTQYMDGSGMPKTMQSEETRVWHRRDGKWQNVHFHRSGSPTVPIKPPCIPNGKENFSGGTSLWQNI
MAP kinase-activated protein kinase 2 (Homo sapiens), sequence (P49137 whole entry, looked up): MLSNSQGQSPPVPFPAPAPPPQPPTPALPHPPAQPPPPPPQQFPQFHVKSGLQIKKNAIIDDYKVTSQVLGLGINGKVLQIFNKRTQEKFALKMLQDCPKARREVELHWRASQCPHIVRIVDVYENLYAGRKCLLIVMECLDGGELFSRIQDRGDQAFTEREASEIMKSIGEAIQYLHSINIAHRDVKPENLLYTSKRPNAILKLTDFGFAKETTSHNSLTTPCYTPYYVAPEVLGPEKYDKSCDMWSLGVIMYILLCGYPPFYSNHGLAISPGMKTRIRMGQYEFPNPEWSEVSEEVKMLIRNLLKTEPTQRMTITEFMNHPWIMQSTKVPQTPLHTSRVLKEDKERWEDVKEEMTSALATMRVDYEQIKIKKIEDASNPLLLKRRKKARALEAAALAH
Serine/threonine-protein kinase MARK1 (Homo sapiens), sequence (Q9P0L2 whole entry, looked up): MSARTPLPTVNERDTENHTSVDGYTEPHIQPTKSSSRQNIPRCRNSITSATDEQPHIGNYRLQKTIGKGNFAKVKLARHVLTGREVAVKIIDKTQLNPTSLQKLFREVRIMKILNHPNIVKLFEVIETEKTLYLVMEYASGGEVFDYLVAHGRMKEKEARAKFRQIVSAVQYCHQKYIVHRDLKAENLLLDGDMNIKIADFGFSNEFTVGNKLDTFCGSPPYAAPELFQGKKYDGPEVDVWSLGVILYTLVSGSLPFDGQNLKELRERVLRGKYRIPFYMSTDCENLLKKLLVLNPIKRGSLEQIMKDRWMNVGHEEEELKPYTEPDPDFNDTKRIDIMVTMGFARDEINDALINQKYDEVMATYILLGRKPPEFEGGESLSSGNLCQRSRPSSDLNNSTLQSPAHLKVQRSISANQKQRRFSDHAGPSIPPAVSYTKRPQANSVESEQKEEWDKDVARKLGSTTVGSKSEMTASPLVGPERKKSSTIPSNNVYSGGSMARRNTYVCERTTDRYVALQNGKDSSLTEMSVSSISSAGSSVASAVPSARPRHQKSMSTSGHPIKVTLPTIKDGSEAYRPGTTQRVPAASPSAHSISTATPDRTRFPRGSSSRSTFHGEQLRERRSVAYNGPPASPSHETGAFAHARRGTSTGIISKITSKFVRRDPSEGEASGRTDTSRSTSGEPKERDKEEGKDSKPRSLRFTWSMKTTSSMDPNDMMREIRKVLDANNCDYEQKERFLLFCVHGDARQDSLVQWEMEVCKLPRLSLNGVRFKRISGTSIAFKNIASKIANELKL

Turning to `CCS(=O)(=O)c1ccc(OC)c(Nc2ncc(-c3cccc(OC)c3)o2)c1`, the inhibition in assay [1] was 6.74%; in [2], 1.91%; in assay [3], 9.35%; in assay [4], -0.13%; in assay [5], 1.2%; in [6], 1.44%. For the same molecule, the inhibition in [7] was 3.19%; in assay [8] it was 1.56%; in [9], 2.17%; in [10], 2.65%; in assay [11], 4.19%; in assay [12] it was 0.56%. The inhibition in [13] is -0.14%; in [14], 0.86%; in [15] it was 0.67%; in assay [16] it was 1.43%; in assay [17] it was 3.53%; in assay [18] it was 1.2%. In addition, the inhibition in [19] amounted to 2.37%; in assay [20], 3.96%.

As for `COc1cc2ncnc(Nc3ccc(C)c(O)c3)c2cc1OC`, the inhibition in assay [1] is 2.74%; in assay [2], 2.6%; in [3], 3.68%; in assay [4], -1.73%; in [5], -3.77%; in [6] it was 4.63%. Further, the inhibition amounted to 4% in [7]; 5.03% in assay [8]; 25.5% in assay [9]; 6.4% in assay [10]; 6.25% in [11]; 2.8% in assay [12]. Besides, the inhibition is 0.34% in assay [13]; 3.52% in assay [14]; 3.42% in assay [15]; 5.93% in assay [16]; 7.13% in assay [17]; 4.14% in assay [18]. Also, the inhibition in [19] came to 7.86%; in assay [20] it was 4.06%.

As to `FC(F)(F)c1ccc(-c2nn3ncccc3c2-c2ccnc(Nc3ccc4c(c3)OCCO4)n2)cc1`, the inhibition is -2.19% in assay [1]; -3.32% in [2]; -2.99% in assay [3]; -4.88% in assay [4]; -4.43% in [5]; 0.08% in assay [6]. Also, the inhibition in assay [7] is 1.68%; in assay [8], 3.99%; in [9], 5.26%; in [10], 1.54%; in [11], 1.79%; in assay [12], 5.13%. The inhibition in assay [13] came out at 2.77%; in assay [14], 3.11%; in [15] it was 3.56%; in assay [16] it was 10.3%; in [17] it was 30.6%; in [18], 4.61%. Further, the inhibition in [19] was determined as 6.64%; in assay [20], 5.66%.

As to `Cc1ccc(C(=O)NC2CC2)cc1-c1ccc2[nH]ncc2c1`, the inhibition in assay [1] was -2.98%; in assay [2], -2.96%; in assay [3], 1.9%; in assay [4] it was -2.05%; in assay [5] it was -2.16%; in assay [6], -1.76%. Also, the inhibition in assay [7] was -4.22%; in assay [8], -4.46%; in assay [9], -3.82%; in [10], -2.57%; in [11], -2.38%; in [12], -3.53%. The inhibition in assay [13] was -2.34%; in assay [14], -2.72%; in assay [15] it was -1.94%; in assay [16], 3.22%; in assay [17] it was 18.7%; in assay [18], 0.44%. The inhibition came out at 2.83% in [19] and 1.64% in [20].

As for `COC(=O)c1cncc(/C=C/c2c(C)cc(O)cc2C)c1`, the inhibition in [1] is 3.06%; in assay [2] it was 1.37%; in assay [3], 3%; in [4] it was -2.74%; in assay [5], -4.13%; in [6] it was 3.13%. Moreover, the inhibition in [7] is 3.49%; in [8], 2.38%; in assay [9], 4.27%; in assay [10], 4.88%; in [11], 5.55%; in assay [12], 1.84%. Besides, the inhibition in [13] was 1.18%; in [14], 1.83%; in assay [15] it was 2.28%; in assay [16], 2.97%; in assay [17], 3.34%; in assay [18], 2.55%. Also, the inhibition turned out to be 2.79% in [19] and 2.68% in assay [20].
